Experimental data taken from PubChem BioAssay AID1159580 (chemical genetic matrix, 2015).
Several values for one entry are separate records, joined by “and”; a condition that tells them apart may be missing. Equal entries are not always repeated. Among all 5,500 compounds or so, about 2,000 (36%) were called active. About 18% were inconclusive and are not listed. Cut-off read from the data, not from the text of the source: active = normalized growth mostly below about 0.91 (no sharp cut-off); inconclusive = no clear call, values can overlap the other calls; inactive = mostly above about 0.92. Some of the results follow.

Experiment: chemical genetic growth profiling, strain panel (AID 1159580);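 note: tested at 20 µM; growth read once vehicle control cultures reached saturation at 30 °C; 1 = growth at the plate median or of vehicle wells; lower values mean less growth of the strain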
Settings: growth OD
[1] = S. cerevisiae deletion strains, locus YDL101C, strain DUN1, stronger effect = lower value
[2] = S. cerevisiae deletion strains, locus YGR052W, strain FMP48, stronger effect = lower value
[3] = S. cerevisiae deletion strains, locus YHR030C, strain SLT2, stronger effect = lower value
[4] = S. cerevisiae deletion strains, locus YHR079C, strain IRE1, stronger effect = lower value
[5] = S. cerevisiae deletion strains, locus YHR082C, strain KSP1, stronger effect = lower value
[6] = S. cerevisiae deletion strains, locus YJL095W, strain BCK1, stronger effect = lower value
[7] = S. cerevisiae deletion strains, locus YJR066W, strain TOR1, stronger effect = lower value
[8] = S. cerevisiae deletion strains, locus YKL203C, strain TOR2, stronger effect = lower value
[9] = S. cerevisiae deletion strains, locus YLR113W, strain HOG1, stronger effect = lower value
[10] = S. cerevisiae deletion strains, locus YNL183C, strain NPR1, stronger effect = lower value
[11] = S. cerevisiae deletion strains, locus YNL207W, strain RIO2, stronger effect = lower value
[12] = S. cerevisiae deletion strains, locus YOR119C, strain RIO1, stronger effect = lower value
[13] = S. cerevisiae deletion strains, locus YOR231W, strain MKK1, stronger effect = lower value
[14] = S. cerevisiae deletion strains, locus YPL256C, strain CLN2, stronger effect = lower value

Measured: normalized growth

CSc1ccc(/C=C/[N+](=O)[O-])cc1
active: S. cerevisiae deletion strains, locus YAL013W, strain DEP1, stronger effect = lower value 0.0558 | S. cerevisiae deletion strains, locus YBR229C, strain ROT2, stronger effect = lower value 0.0536 | S. cerevisiae deletion strains, locus YCL061C, strain MRC1, stronger effect = lower value 0.0551 | [1] 0.0652 | S. cerevisiae deletion strains, locus YDL134C, strain PPH21, stronger effect = lower value 0.0471 | S. cerevisiae deletion strains, locus YDR150W, strain NUM1, stronger effect = lower value 0.582 | S. cerevisiae deletion strains, locus YEL061C, strain CIN8, stronger effect = lower value 0.0542 | [2] 0.131 | S. cerevisiae deletion strains, locus YGR078C, strain PAC10, stronger effect = lower value 0.0514 | [3] 0.0754 and 0.122 | [4] 0.176 | [5] 0.118 | S. cerevisiae deletion strains, locus YHR087W, strain rtc3, stronger effect = lower value 0.0549 | [6] 0.126 | S. cerevisiae deletion strains, locus YJR043C, strain POL32, stronger effect = lower value 0.0504 | [7] 0.114 | S. cerevisiae deletion strains, locus YJR075W, strain HOC1, stronger effect = lower value 0.0722 | S. cerevisiae deletion strains, locus YKL171W, strain NNK1, stronger effect = lower value 0.104 | S. cerevisiae deletion strains, locus YKL190W, strain CNB1, stronger effect = lower value 0.0461 | [8] 0.107 | S. cerevisiae deletion strains, locus YLR039C, strain RIC1, stronger effect = lower value 0.0613 | S. cerevisiae deletion strains, locus YLR058C, strain SHM2 (second series), stronger effect = lower value 0.0502 | S. cerevisiae deletion strains, locus YLR085C, strain ARP6, stronger effect = lower value 0.0653 | [9] 0.179 | S. cerevisiae deletion strains, locus YLR262C, strain YPT6, stronger effect = lower value 0.0583 | S. cerevisiae deletion strains, locus YML094W, strain GIM5, stronger effect = lower value 0.0645 | S. cerevisiae deletion strains, locus YMR219W, strain ESC1, stronger effect = lower value 0.0483 | S. cerevisiae deletion strains, locus YMR263W, strain SAP30, stronger effect = lower value 0.0556 | S. cerevisiae deletion strains, locus YNL153C, strain GIM3, stronger effect = lower value 0.0516 | [10] 0.138 | [11] 0.0972 | S. cerevisiae deletion strains, locus YNL298W, strain CLA4 (second series), stronger effect = lower value 0.0614 | S. cerevisiae deletion strains, locus YNL322C, strain KRE1, stronger effect = lower value 0.0528 | S. cerevisiae deletion strains, locus YNR030W, strain Alg12, stronger effect = lower value 0.0591 | S. cerevisiae deletion strains, locus YOL006C, strain TOP1, stronger effect = lower value 0.068 | [12] 0.119 | [13] 0.133 | S. cerevisiae deletion strains, locus YPL055C, strain LGE1, stronger effect = lower value 0.0721 | S. cerevisiae deletion strains, locus YPL241C, strain CIN2, stronger effect = lower value 0.0816 | [14] 0.17 | S. cerevisiae deletion strains, locus YPR135W, strain CTF4, stronger effect = lower value 0.202 | S. cerevisiae strains, strain wild type, stronger effect = lower value 0.0455

C=CCOc1ccc(/C=C/[N+](=O)[O-])cc1
active: S. cerevisiae deletion strains, locus YAR019C, strain CDC15, stronger effect = lower value 0.0985 | S. cerevisiae deletion strains, locus YBL105C, strain PKC1, stronger effect = lower value 0.0881 | S. cerevisiae deletion strains, locus YBR135W, strain CKS1, stronger effect = lower value 0.0822 | S. cerevisiae deletion strains, locus YBR136W, strain MEC1, stronger effect = lower value 0.095 | S. cerevisiae deletion strains, locus YBR160W, strain CDC28, stronger effect = lower value 0.0851 | S. cerevisiae deletion strains, locus YDL017W, strain CDC7, stronger effect = lower value 0.0853 | S. cerevisiae deletion strains, locus YDL028C, strain MPS1, stronger effect = lower value 0.0971 | [1] 0.108 | S. cerevisiae deletion strains, locus YDL108W, strain KIN28, stronger effect = lower value 0.1 | S. cerevisiae deletion strains, locus YDL132W, strain cdc53, stronger effect = lower value 0.0933 | S. cerevisiae deletion strains, locus YDL214C, strain PRR2, stronger effect = lower value 0.0888 | S. cerevisiae deletion strains, locus YDR052C, strain DBF4, stronger effect = lower value 0.0837 | S. cerevisiae deletion strains, locus YDR054C, strain cdc34, stronger effect = lower value 0.0953 | S. cerevisiae deletion strains, locus YDR477W, strain SNF1, stronger effect = lower value 0.104 | S. cerevisiae deletion strains, locus YER123W, strain YCK3, stronger effect = lower value 0.105 | S. cerevisiae deletion strains, locus YER133W, strain GLC7, stronger effect = lower value 0.096 | S. cerevisiae deletion strains, locus YFL009W, strain cdc4, stronger effect = lower value 0.0895 | S. cerevisiae deletion strains, locus YFL029C, strain CAK1, stronger effect = lower value 0.094 | S. cerevisiae deletion strains, locus YFR003C, strain YPI1, stronger effect = lower value 0.0875 | S. cerevisiae deletion strains, locus YFR019W, strain FAB1, stronger effect = lower value 0.0967 | S. cerevisiae deletion strains, locus YFR028C, strain CDC14, stronger effect = lower value 0.0822 | S. cerevisiae deletion strains, locus YGR040W, strain KSS1, stronger effect = lower value 0.0972 | [2] 0.116 | S. cerevisiae deletion strains, locus YGR092W, strain DBF2, stronger effect = lower value 0.106 | [3] 0.12 | [4] 0.118 | [5] 0.124 | S. cerevisiae deletion strains, locus YHR205W, strain SCH9, stronger effect = lower value 0.00436 | S. cerevisiae deletion strains, locus YIL147C, strain SLN1, stronger effect = lower value 0.116 | [6] 0.124 | S. cerevisiae deletion strains, locus YJL128C, strain PBS2, stronger effect = lower value 0.154 | S. cerevisiae deletion strains, locus YJL157C, strain FAR1, stronger effect = lower value 0.0842 | S. cerevisiae deletion strains, locus YJR016C, strain ILV3, stronger effect = lower value 0.0828 | S. cerevisiae deletion strains, locus YJR066W, strain TOR1 (second series), stronger effect = lower value 0.0922 | [7] 0.118 | S. cerevisiae deletion strains, locus YKL048C, strain ELM1, stronger effect = lower value 0.107 | S. cerevisiae deletion strains, locus YKL067W, strain YNK1, stronger effect = lower value 0.0924 | S. cerevisiae deletion strains, locus YKL101W, strain HSL1, stronger effect = lower value 0.0997 | S. cerevisiae deletion strains, locus YKL193C, strain SDS22, stronger effect = lower value 0.0826 | [8] 0.104 | [9] 0.147 | S. cerevisiae deletion strains, locus YLR133W, strain CKI1, stronger effect = lower value 0.102 | S. cerevisiae deletion strains, locus YLR403W, strain SFP1, stronger effect = lower value -0.00907 | S. cerevisiae deletion strains, locus YML070W, strain DAK1, stronger effect = lower value 0.0908 | S. cerevisiae deletion strains, locus YMR001C, strain CDC5, stronger effect = lower value 0.0861 | S. cerevisiae deletion strains, locus YMR205C, strain PFK2 (second series), stronger effect = lower value 0.095 | S. cerevisiae deletion strains, locus YMR277W, strain FCP1, stronger effect = lower value 0.0876 | S. cerevisiae deletion strains, locus YNL006W, strain LST8, stronger effect = lower value 0.0846 | S. cerevisiae deletion strains, locus YNL020C, strain ARK1, stronger effect = lower value 0.0937 | S. cerevisiae deletion strains, locus YNL161W, strain CBK1, stronger effect = lower value 0.0814 | [10] 0.127 | [11] 0.0904 | S. cerevisiae deletion strains, locus YNL222W, strain SSU72, stronger effect = lower value 0.0824 | S. cerevisiae deletion strains, locus YNL307C, strain MCK1 (second series), stronger effect = lower value 0.102 | S. cerevisiae deletion strains, locus YOL078W, strain AVO1, stronger effect = lower value 0.083 | S. cerevisiae deletion strains, locus YOL136C, strain PFK27, stronger effect = lower value 0.0949 | S. cerevisiae deletion strains, locus YOR061W, strain CKA2, stronger effect = lower value 0.0943 | [12] 0.112 | [13] 0.109 | S. cerevisiae deletion strains, locus YOR329C, strain SCD5, stronger effect = lower value 0.0843 | S. cerevisiae deletion strains, locus YPL031C, strain PHO85, stronger effect = lower value 0.102 | S. cerevisiae deletion strains, locus YPL153C, strain RAD53, stronger effect = lower value 0.0983 | S. cerevisiae deletion strains, locus YPL204W, strain HRR25, stronger effect = lower value 0.0984 | S. cerevisiae deletion strains, locus YPL209C, strain IPL1, stronger effect = lower value 0.0828 | [14] 0.134 | S. cerevisiae deletion strains, locus YPR025C, strain CCL1, stronger effect = lower value 0.0851 | S. cerevisiae deletion strains, locus YPR106W, strain ISR1, stronger effect = lower value 0.0928 | S. cerevisiae deletion strains, locus YPR111W, strain DBF20, stronger effect = lower value 0.154 | S. cerevisiae deletion strains, strain NNK1, stronger effect = lower value 0.1 | S. cerevisiae deletion strains, strain TSCII, stronger effect = lower value 0.0928
